Bioassay records as filed in PubChem BioAssay.
EWS-Fli block – EWS/Fli transcriptional activity inhibition | hit rate 0.67% among 350,000 | A673 NR0B1-luciferase reporter, viability-normalised | inhibition, % at 12.6 µM;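 active means mean inhibition of at least 50% after viability correction, with every replicate also passing that limit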;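 further: firefly luciferase signal divided by Alamar Blue viability fluorescence both relative to DMSO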
RAD54 inh – inhibitors of human RAD54 branch migration; RAD54 Holliday junction branch migration, FAM/BHQ fluorescence; inhibition, % at 10.4 µM; hit rate 0.14% among 360,000; AID 602329; Q92698;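 active means mean normalized replicate activity at least 40 and at least half of replicates scoring 40 or more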;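 further: 0% = median of neutral control wells and 100% = median of positive control wells; inhibitors cause a drop in the FAM fluorescence signal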
Target sequence (Q92698 whole entry, looked up): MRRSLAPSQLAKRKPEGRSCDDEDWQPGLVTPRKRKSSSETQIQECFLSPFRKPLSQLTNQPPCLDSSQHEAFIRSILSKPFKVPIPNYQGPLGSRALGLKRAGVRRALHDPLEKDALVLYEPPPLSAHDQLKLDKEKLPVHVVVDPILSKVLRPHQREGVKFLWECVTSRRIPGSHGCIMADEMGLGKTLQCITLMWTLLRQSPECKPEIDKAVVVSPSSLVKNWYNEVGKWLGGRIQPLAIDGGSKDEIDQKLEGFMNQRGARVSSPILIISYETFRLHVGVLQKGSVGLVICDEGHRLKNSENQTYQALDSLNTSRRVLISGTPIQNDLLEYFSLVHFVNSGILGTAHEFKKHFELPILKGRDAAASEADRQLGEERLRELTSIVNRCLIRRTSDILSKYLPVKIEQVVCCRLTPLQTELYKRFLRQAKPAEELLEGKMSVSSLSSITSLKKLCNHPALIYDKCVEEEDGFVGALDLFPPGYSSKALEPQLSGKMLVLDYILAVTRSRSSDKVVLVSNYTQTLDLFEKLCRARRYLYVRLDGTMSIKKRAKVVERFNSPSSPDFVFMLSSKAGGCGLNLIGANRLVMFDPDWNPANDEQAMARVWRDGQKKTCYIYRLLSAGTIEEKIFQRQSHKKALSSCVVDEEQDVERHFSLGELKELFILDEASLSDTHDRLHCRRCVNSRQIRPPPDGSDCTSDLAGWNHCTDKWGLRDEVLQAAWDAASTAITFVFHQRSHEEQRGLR
GSIS activator – primary screen for activators of insulin secretion dependent on glucose, INS-1E cells, GLuc reporter luminescence; INS-1E GLuc reporter insulin secretion, 2-3 h; activation, % at 16.6 µM; hit rate 0.61% among 370,000; AID 743287;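 active means lowest replicate activation of at least 40%, so every replicate reaches that level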;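 further: 0% = median of neutral control wells and 100% = median of IBMX positive control wells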
CFTR F508del cor – correctors of CFTR F508del function in bronchial epithelial cells; CFBE cells, YFP halide quenching; stimulated with forskolin plus potentiator P3; % fluorescence drop versus neutral controls; activity (quench increase), % at 7.58 µM; hit rate 0.36% among 350,000;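 active means mean added fluorescence quench of at least 8% versus neutral control, with both replicates also reaching 8%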;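 further: cells transiently co-express mutant CFTR-F508del with the halide-sensitive YFP; corrector assay measuring rescue of mutant channel to the surface after 24 h compound exposure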
RAD52 anneal inh – inhibitors of human RAD52 DNA annealing | recombinant RAD52 DNA annealing, FRET fluorescence | inhibition, % at 18.7 µM | hit rate 0.46% among 360,000 | AID 651710;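 active means every replicate showing at least 50% inhibition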
LGR2 inh – Drosophila LGR2 receptor signaling inhibition | hit rate 0.35% among 380,000 | HEK293 LGR2, CRE-luciferase, bursicon-stimulated, 4 h | inhibition, % at 9.99 µM;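 active means drop in luminescence signal, shown as inhibition above about 50% in the replicate tests, limit read from the data, passing the limit was not always enough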;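 further: agonist challenge used bursicon conditioned medium at about half maximal strength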
* = called active by the depositor; i = inactive; x = no result given; ! = not confirmed by another sample. The list is not random: actives were taken first. Their share in the collection is about 1.8%.

SMILES | EWS-Fli block | RAD54 inh | GSIS activator | CFTR F508del cor | RAD52 anneal inh | LGR2 inh
CCOC(=O)Cn1c(=NC(=O)c2nc3ccccc3s2)sc2cc(S(N)(=O)=O)ccc21 | x | -0.5 | 67.5* | x | x | -4.2
C[C@@H]1CCCCO[C@@H](CN(C)Cc2ccc(C(=O)O)cc2)[C@@H](C)CN([C@@H](C)CO)C(=O)c2cc(NC(=O)c3ccncc3)ccc2O1 | -15.0 | 4.0 | 18.2 | -0.8 | 104.9* | -1.2
Nc1c(-c2ccccc2)nc2ncccn12 | -3.9 | x | 48.7* | 3.4 | -4.5 | -7.8
CC(=O)c1c(C)[nH]c(C(=O)CSc2nc3ccccc3c(=O)n2CCCN2CCOCC2)c1C | x | 1.5 | x | x | x | x
CCCS(=O)(=O)c1cnc(C2COc3ccccc3O2)nc1N (centres undefined) | 85.5* | 2.8 | 1.0 | 1.2 | -16.0 | 94.5*
COC(=O)C1=C(C)N(Cc2ccc(C(F)(F)F)cc2)C(=NCc2ccccc2)NC1c1ccc(Cl)cc1 (centres undefined) | 33.8 | x | 726.0* | 1.6 | -2.7 | 16.1
CS(=O)(=O)c1nc(S(=O)(=O)c2ccc(Cl)cc2)c(N2CCCCCC2)s1 | 4.7 | -13.2 | 46.8* | 0.6 | -3.0 | 9.7
OC(CNc1ccnc2cc(Cl)ccc12)CNC1CCCCC1 (centres undefined) | 24.4 | x | x | x | 45.0 | x
COc1ccc(C(=O)/C(C#N)=N/Nc2ccccc2[N+](=O)[O-])cc1 | 45.1 | x | 61.8* | x | -9.0 | x
CCN(CC)c1ccc(C(=O)OCC(=O)Nc2cc3oc4ccccc4c3cc2OC)cc1 | x | 1.5 | 26.7 | x | x | 14.4
Cn1cnc2nc[nH]c2c1=S | -1.8 | 2.5 | 5.5 | 16.0* | -11.3 | -15.9
COC(=O)c1cc2c(c3c4cc(OC)ccc4n(S(=O)(=O)c4ccc(OC)cc4)c13)C(=O)N(C1CCCCC1)C2 | 22.6 | x | x | -2.8 | -18.0 | x
Cc1ccccc1S(=O)(=O)N1C[C@@H]2N[C@H](C1)C2c1ccc(-c2ccc(C#N)cc2)cc1 (some centres undefined) | -8.1 | x | -21.8 | 0.5 | 72.0*! | -2.7
CCN(CC)CC(O)Cn1c2ccccc2c2ccccc21 (centres undefined) | x | 12.5 | 5.6 | x | x | -25.7
C/C(=N\NC(=O)c1c[nH]c2ccccc12)c1ccc(C)o1 | x | 58.5* | x | x | x | x
CC(=O)c1cccc(NC(=O)CSc2nc(N3CCOCC3)nc(N3CCOCC3)n2)c1 | 10.4 | 3.4 | 2.1 | -2.8 | -13.5 | 9.0
CNc1ncnc2sc(-c3ccccc3)cc12 | -13.5 | 0.1 | 3.9 | 3.3 | -6.5 | -13.7
Cc1c(C2Nc3ccccc3C2C)[nH]c2ccccc12 (centres undefined) | -45.4 | x | 7.6 | 10.1* | -36.0 | -7.3
COc1ccc(C(=O)Nc2ccccc2C(=O)NCc2cccnc2)cc1OC | x | -3.4 | 40.9* | -1.5 | -8.4 | 1.5
N#Cc1c(-c2cccc(Br)c2)cc(-c2cccnc2)nc1N | x | -0.5 | 89.9* | x | x | -13.2
O=C(c1cc(-c2ccccc2Cl)nc2ccccc12)N1CCN(c2ccccc2O)CC1 | 12.9 | x | -6.5 | 3.5 | -3.4 | -0.1
c1cncc(-c2nc(N3CCOCC3)c3c4c(sc3n2)CCC4)c1 | 8.8 | 1.8 | 15.6 | 3.1 | -0.6 | -4.9
COc1cccc(Oc2cc(NN3CCCCC3)c([N+](=O)[O-])cc2[N+](=O)[O-])c1OC | 4.8 | -1.0 | -4.5 | -2.5 | -1.6 | -1.9
CC(C)(C)OC(=O)NCCCCCNC(=O)c1nc[nH]c1C(=O)NCC(=O)OCc1ccccc1 | -1.0 | -5.8 | -10.8 | -0.1 | -6.6 | 84.5*
CCOCCCn1c(SCC(=O)NC2CCCCC2)nc2ccccc2c1=O | 1.8 | -12.7 | 43.0* | 1.2 | -3.8 | 0.3
Clc1ccc2c(N/N=C/c3cccnc3)ccnc2c1 | -15.6 | 70.9* | 3.8 | 3.9 | -7.8 | -22.6
O=C(NCCCN1CCOCC1)c1ccc(Sc2ccc(F)cc2)c([N+](=O)[O-])c1 | x | x | -0.5 | x | x | -19.8
COc1ccc(NC(=O)Nc2ccc(N3CCOCC3)c3nonc23)c(OC)c1 | 9.9 | x | -2.7 | -4.4 | -35.1 | -3.3
Cc1ccccc1-c1ccc([C@H]2[C@@H](CO)N3CCCCN(S(=O)(=O)Cc4ccccc4)C[C@H]23)cc1 | 13.5 | -10.7 | -2.2 | -2.0 | 68.5* | 3.0
